In the library only some 3.9% were active in any assay of this set; here they are far more common.
MITF act – MITF TRPM1 promoter activation in melanoma cells; 0.75% of 300,000 active; SK-MEL-5 TRPM1-promoter luciferase, 24 h; % of positive control, neutral wells = 0; AID 588334; activation, % at 12.5 µM;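 active = mean activation of at least 80% with every replicate also reaching 80%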;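 also: 0% = neutral control wells and 100% = parthenolide positive control wells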
HSF1 inhib – HSF1 inhibition; activity change, negative = inhibition, % at 7.5 µM (by protocol); AID 2098; NIH3T3-HGL HSE-luciferase, MG132-induced, luminescence 8 h; stronger effect = lower value; 0.77% of 300,000 active;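 active = more than half of replicate wells show activity change below -50%, luminescence cut by over half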;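 also: luciferase reports HSF-1 transcriptional activity via heat shock element; 0% = median of DMSO wells and -100% = zero luminescence signal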
Wnt act – activators of Wnt/beta-catenin signaling | Wnt/beta-catenin reporter cell assay, activator, plate reader | 1.2% of 300,000 active | activation, % at 9.35 µM; in the data active = activation above about 30%, passing the limit was not always enough;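 also: 0% = neutral control wells and 100% = positive control wells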
esBAF inh – SWI/SNF esBAF complex inhibition; mouse ES cells, Bmi1-luciferase knock-in reporter, 24 h; 100% = twice the neutral-well signal; reporter increase, % at 12.5 µM; 2% of 350,000 active; in the data active = activation above about 40%;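 also: 0% = median of the plate's neutral control wells and 100% = double that signal; a rise in the Bmi1 reporter signal indicates esBAF inhibition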
HSF1 activator – increases HSF-1 driven luciferase reporter signal; NIH3T3-HGL HSF-1 luciferase reporter, MG132, 8 h; 100% = twice DMSO control signal; activation, % at 9 µM; 1.7% of 300,000 active; AID 504408;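 active = mean replicate activation of at least 50% with a set share of replicates each reaching 50%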;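 also: 0% = median of the neutral control wells and 100% = twice that signal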
An asterisk follows results filed as active; ? = inconclusive; · = not tested or not shown.

SMILES | MITF act | HSF1 inhib | Wnt act | esBAF inh | HSF1 activator
Cc1c(C(=O)NNC(=O)c2ccccc2O)oc2ccccc12 | · | · | 0.7 | 59.0* | ·
C[C@@H]1CN([C@H](C)CO)C(=O)c2cc(NC(=O)Nc3ccc(F)cc3)ccc2O[C@@H](C)CCCCO[C@@H]1CN(C)S(=O)(=O)c1ccccc1 | · | · | · | -0.6 | ·
O=C(Nc1cccc(F)c1)N1C[C@@H]2[C@H](c3ccccc31)[C@@H](CO)N2C(=O)c1cccnc1 | · | · | · | 5.2 | ·
O=C(O)CCNS(=O)(=O)c1ccccc1Br | -1.6 | 3.8 | -0.7 | -7.8 | 18.9
C/C(=N\NC(=O)c1nnn(-c2nonc2N)c1CN(C)c1ccccc1)c1cccnc1 | -0.7 | -12.5 | 34.3* | -5.5 | -9.9
COCC#Cc1ccc2c(c1)O[C@H](CN(C)S(=O)(=O)c1ccc(OC)cc1)[C@H](C)CN([C@H](C)CO)S2(=O)=O | · | · | · | 5.7 | ·
O=C(Nc1ccc2c(c1)Cc1ccccc1-2)c1cc2ccccc2o1 | 6.5 | -4.8 | · | · | 0.3
COCC(=O)Nc1ccc2c(c1)C(=O)N(C)C[C@H](OC)[C@@H](C)CN(C(=O)C1CCCC1)[C@H](C)CO2 | · | · | · | -2.6 | ·
Cc1ccc(CN=C2Nc3ccccc3CS2)cc1 | · | 34.1 | 29.7 | -4.9 | 60.9*
O=C(c1ccccc1F)N1CC[C@@H]2[C@@H](CO)Nc3ccc(Br)cc3[C@@H]21 | · | · | · | 1.0 | ·
C[C@@H]1CN([C@H](C)CO)C(=O)Cc2cc(NC(=O)c3ccncc3)ccc2O[C@H]1CN(C)S(=O)(=O)c1ccc(Cl)cc1 | · | · | · | -4.8 | ·
Cc1ccc(N=Nc2c(C)[nH]n(C(N)=S)c2=O)cc1 | 46.2 | -5.7 | 19.4 | 56.9* | -0.4
CC[C@@]1(O)C(=O)OCc2c1cc1n(c2=O)Cc2cc3c(CN(C)C)c(O)ccc3nc2-1 | -78.4 | 4.3 | 5.1 | -46.3 | -0.2
Clc1ccc2oc(-c3ccccn3)nc2c1 | 19.3 | 15.7 | · | · | 18.1
Clc1ccc(OCCSc2ncccn2)cc1 | 99.5* | 23.8 | · | · | 16.1
C[C@@H]1CN([C@@H](C)CO)C(=O)c2cc(NC(=O)NC3CCCCC3)ccc2O[C@@H]1CN(C)Cc1ccc(Oc2ccccc2)cc1 | · | · | · | -5.6 | ·
O=C1OC(c2ccccc2)=C/C1=C/c1cccs1 | 7.1 | 0.1 | 2.9 | 25.8* | 10.8
C[C@H](CO)N1C[C@H](C)[C@@H](CN(C)C)Oc2ncc(-c3ccccc3)cc2C1=O | · | · | · | 0.6 | ·
C[C@H](CO)N1C[C@H](C)[C@@H](CN(C)C(=O)CN(C)C)Oc2ncc(C#Cc3ccncc3)cc2C1=O | · | · | · | 0.4 | ·
Cc1noc(C)c1S(=O)(=O)Nc1ccc2c(c1)C(=O)N([C@@H](C)CO)C[C@H](C)[C@@H](CN(C)C(=O)Nc1ccccc1)OCCCC[C@@H](C)O2 | · | · | · | -2.3 | ·
COc1cc(-c2nc(-c3ccc4c(c3)-c3ccccc3S4(=O)=O)c(-c3ccccc3)[nH]2)cc(OC)c1O | · | 60.8 | 7.0 | 32.6 | 65.1*
COc1ccc(NC(=S)NC(=O)c2ccccc2Cl)cc1 | ? | 5.9 | · | 61.9* | 21.9
Cc1ccc(C(=O)Nc2ccc3c(c2)C(=O)NC3=O)cc1 | · | -56.7* | 1.5 | 19.4 | -66.2
Cc1c(OC(C)C(=O)NCC(O)c2ccccc2)ccc2c3c(c(=O)oc12)CCCC3 (stereo unspecified) | 3.7 | 4.5 | -0.1 | -3.5 | -4.0
CCSc1nnc([C@H](Cc2c[nH]c3ccccc23)NC(=O)OC(C)(C)C)o1 | · | 19.3 | -3.7 | · | 59.0*
SMILES | MITF act | HSF1 inhib | Wnt act | esBAF inh | HSF1 activator
C=CCn1c(=NC(=O)C2CC2)sc2cc(NC(C)=O)ccc21 | 10.0 | -55.4* | 5.1 | 18.9 | -65.1
O=C(CCc1nnc2ccc(N3CCC4(CC3)OCCO4)nn12)NCc1ccc(F)cc1 | 12.1 | -72.2* | -2.7 | -7.1 | -76.6
C[C@H](CO)N1C[C@H](C)[C@H](CN(C)C(=O)Nc2ccccc2)Oc2ccc(NC(=O)c3ccncc3)cc2CC1=O | · | · | · | 1.8 | ·
O=C(N/N=C/C(Br)=C/c1ccccc1)c1ccccc1F | 70.4 | 179.0 | 18.6 | 51.2* | 250.5*
CC(=O)N1C[C@H]2[C@@H](c3ccccc31)[C@@H](CO)N2C(=O)Nc1ccc(F)cc1 | · | · | · | -2.2 | ·
OC(c1ccc(Cl)cc1)c1ncc(-c2ccccc2F)[nH]1 (stereo unspecified) | · | · | 1.4 | 51.4* | ·
Cn1cnc(CCNC(=O)C[C@H]2CC[C@H]3[C@@H](COC[C@H](O)CN3C(=O)Nc3ccc(F)cc3)O2)c1 | · | · | · | 9.1 | ·
O=c1cc(CNc2cc(Cl)ccc2Cl)nc2sccn12 | 17.0 | 10.0 | · | · | 30.9
COCCn1c(C)cc(C(=O)COC(=O)c2ccc(-n3nc(C)cc3C)cc2)c1C | 0.4 | 14.5 | -0.9 | 1.9 | 60.4*
Cc1cc(NC(=O)c2ccccc2)ncc1NC(=O)c1ccco1 | 32.4 | 15.1 | 37.5* | · | 21.0
CC=Cc1ccc2n(c1=O)C[C@H]1[C@H](CO)[C@@H](C(=O)NCC)[C@@H]2N1CC1CCOCC1 (mixture of isomers) | · | · | · | -0.7 | ·
CCOC(=O)c1ccc2c(c1)nc(-c1ccccn1)n2CC | 64.2 | 16.6 | 26.0 | 72.6* | 31.5
O=C(C#Cc1ccccc1)Nc1cccc(F)c1 | · | 44.4 | -4.5 | -76.6 | 81.6*
CC(C)c1ccc(NC2(C#N)C(=O)Nc3ccccc32)cc1 (stereo unspecified) | 17.4 | -60.9* | · | 1.4 | -67.1
O=C(N/N=C/c1ccccc1)c1cc(-c2ccc3c(c2)OCO3)n[nH]1 | 12.1 | 1.1 | -6.9 | 49.2* | 23.7
CC(C)c1nc(SCc2c(F)cccc2Cl)c2c(=O)n(C)c(=O)n(C)c2n1 | 19.5 | -67.1* | · | 4.3 | -72.9
CCOC(=O)c1c(C)nc2c(C)cccn12 | 0.5 | -89.2* | 2.4 | -1.9 | -91.7
CC1OC(Nc2cccc3ccccc23)C(O)C(O)C1O (stereo unspecified) | -46.3 | -96.2* | · | 9.8 | -96.1
COc1ccc(CN2CCN(Cc3c[nH]c4ccccc34)CC2)cc1OC | · | · | -1.9 | 1.8 | ·
O=C(NN1C(=O)C2C3c4ccccc4C(c4ccccc43)C2C1=O)C1CC1 (stereo unspecified) | -4.7 | · | 50.7* | · | ·
CCOC(=O)COc1ccccc1C(=O)c1cnn(-c2ccccc2)c1 | 51.3 | 26.0 | 2.7 | 36.0 | 25.9
Cc1cc(C)nc(NC(=O)c2c(F)c(F)c(F)c(C(=O)Nc3cc(C)cc(C)n3)c2F)c1 | · | 18.5 | -1.3 | -2.1 | 61.6*
O=S(=O)(N1CCCCC1)n1nnc2cc3ccccc3cc21 | · | · | 0.8 | · | ·
